# Data from the supplement of paper PMC9801561.
# ± gives the standard deviation of the averaged measurements.
# Experiments:
# [1] = test system: Escherichia coli Nissle 1917; assay: area under OmniLog respiration curve over 48 h (OmniLog units x h); higher = more growth / nutrient utilisation; extreme values may be limits of the assay; conditions: incubation: 48 h, 37 °C
# [2] = test system: Escherichia coli Nissle 1917; assay: DuctApe activity index of respiration/growth curve (0 no growth to 9 maximum) (index 0-9); higher = more growth / nutrient utilisation, active = 3 or more; extreme values may be limits of the assay; conditions: incubation: 48 h, 37 °C
# [3] = nutrient role: C-Source, carbohydrate
# [4] = nutrient role: sole nitrogen source (pyruvate carbon)
# [5] = nutrient role: C-Source, amino acid
# [6] = nutrient role: sole sulfur source (pyruvate carbon)
# [7] = nutrient role: sole phosphorus source (pyruvate carbon)
# [8] = nutrient role: C-Source, carboxylic acid
# [9] = nutrient role: C-Source, alcohol
# 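For DuctApe activity index of respiration/growth curve (0 no growth to 9 maximum) in this document: biolog PM4 phosphorus and sulfur plates, tetrazolium violet dye reduction read in the OmniLog every 15 min, kinetic curves scored by DuctApe, each plate run in triplicate.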
structure (smiles),measurement,setting,value
Cc1cn([C@H]2C[C@H](O)[C@@H](CO)O2)c(=O)[nH]c1=O [Thymidine],area under OmniLog respiration curve,[1]; [3],9560 ± 710
same,area under OmniLog respiration curve,[1]; [4],4.72
same,DuctApe activity index,[2]; [3],8.67 (active)
same,DuctApe activity index,[2]; [4],0 (inactive)
CC(C)C[C@H](N)C(=O)O [L-Leucine],area under OmniLog respiration curve,[1]; [5],15.5 ± 9.5
same,area under OmniLog respiration curve,[1]; [4],804 ± 870
same,DuctApe activity index,[2]; [5],0 (inactive)
same,DuctApe activity index,[2]; [4],1.33 (inactive)
N[C@H]1C(O)O[C@H](CO)[C@@H](O)[C@@H]1O (stereo partly drawn) [D-Glucosamine],area under OmniLog respiration curve,[1]; [3],8060 ± 400
same,area under OmniLog respiration curve,[1]; [4],2180 ± 1100
same,DuctApe activity index,[2]; [3],8 (active)
same,DuctApe activity index,[2]; [4],3.33 (active)
Nc1ncnc2c1ncn2[C@@H]1O[C@H](CO)[C@@H](O)[C@H]1O [Adenosine],area under OmniLog respiration curve,[1]; [3],9110 ± 480
same,area under OmniLog respiration curve,[1]; [4],6810 ± 990
same,DuctApe activity index,[2]; [3],8.67 (active)
same,DuctApe activity index,[2]; [4],7.33 (active)
NC(=O)CC[C@H](N)C(=O)O [L-Glutamine],area under OmniLog respiration curve,[1]; [5],8360 ± 610
same,area under OmniLog respiration curve,[1]; [4],8560 ± 1200
same,DuctApe activity index,[2]; [5],8.33 (active)
same,DuctApe activity index,[2]; [4],8.33 (active)
N[C@@H](CO)C(=O)O [L-Serine],area under OmniLog respiration curve,[1]; [5],8500 ± 700
same,area under OmniLog respiration curve,[1]; [4],7360 ± 1300
same,DuctApe activity index,[2]; [5],8.67 (active)
same,DuctApe activity index,[2]; [4],8 (active)
CSCC[C@H](NC(=O)CN)C(=O)O,area under OmniLog respiration curve,[1]; [4],5710 ± 1300
same,area under OmniLog respiration curve,[1]; [6],5820 ± 90
same,DuctApe activity index,[2]; [4],7 (active)
same,DuctApe activity index,[2]; [6],7 (active)
O=C[C@H](O)[C@@H](O)[C@H](O)[C@H](O)COP(=O)(O)O [D-Glucose-6-Phosphate],area under OmniLog respiration curve,[1]; [3],10100 ± 940
same,area under OmniLog respiration curve,[1]; [7],8680 ± 490
same,DuctApe activity index,[2]; [3],9 (active)
same,DuctApe activity index,[2]; [7],8.67 (active)
O=C(CO)[C@@H](O[C@H]1O[C@H](CO)[C@@H](O)[C@H](O)[C@H]1O)[C@H](O)[C@H](O)CO [Turanose],area under OmniLog respiration curve,[1]; [3],532 ± 350
same,DuctApe activity index,[2]; [3],0.333 (inactive)
O=C(O)COP(=O)(O)O [Phospho-Glycolic acid],area under OmniLog respiration curve,[1]; [7],9060 ± 940
same,DuctApe activity index,[2]; [7],8.67 (active)
OC[C@@H]1OC(O)[C@@H](O)[C@H](O)[C@H]1O (stereo partly drawn) [L-Glucose],area under OmniLog respiration curve,[1]; [3],29.9 ± 43
same,DuctApe activity index,[2]; [3],0 (inactive)
OC[C@@H](O)C(O)[C@H](O)CO [D-Arabitol],area under OmniLog respiration curve,[1]; [3],4.72
same,DuctApe activity index,[2]; [3],0 (inactive)
O=C(O)[C@H]1OC(O)[C@H](O)[C@@H](O)[C@@H]1O (stereo partly drawn) [D-Glucuronic acid],area under OmniLog respiration curve,[1]; [8],10000 ± 950
same,DuctApe activity index,[2]; [8],9 (active)
C[C@H](N)C(=O)N[C@@H](CCC(N)=O)C(=O)O,area under OmniLog respiration curve,[1]; [4],8550 ± 1600
same,DuctApe activity index,[2]; [4],8 (active)
"CC(O)C(C)O (stereo not given) [2,3-Butanediol]",area under OmniLog respiration curve,[1]; [9],20.2 ± 16
same,DuctApe activity index,[2]; [9],0 (inactive)
NCCCC(=O)O [g-Amino-N-Butyric acid],area under OmniLog respiration curve,[1]; [8],4.72
same,area under OmniLog respiration curve,[1]; [4],2000 ± 1100
same,DuctApe activity index,[2]; [8],0 (inactive)
same,DuctApe activity index,[2]; [4],4 (active)
O=C(O)CC(O)C(=O)O (racemic) [DL-Malic acid],area under OmniLog respiration curve,[1]; [8],8150 ± 730
same,DuctApe activity index,[2]; [8],8 (active)
O=C[C@H](O)[C@H](O)[C@@H](O)CO [L-Lyxose],area under OmniLog respiration curve,[1]; [3],2670 ± 880
same,DuctApe activity index,[2]; [3],4.33 (active)
O=c1cc[nH]c(=O)[nH]1 [Uracil],area under OmniLog respiration curve,[1]; [4],103 ± 170
same,DuctApe activity index,[2]; [4],0 (inactive)
O=C(O)[C@]1(O)C[C@@H](O)[C@@H](O)[C@H](O)C1 [Quinic acid],area under OmniLog respiration curve,[1]; [8],4.72
same,DuctApe activity index,[2]; [8],0 (inactive)
OC1OC[C@@H](O)[C@@H](O)[C@@H]1O (stereo partly drawn) [D-Arabinose],area under OmniLog respiration curve,[1]; [3],2440 ± 230
same,DuctApe activity index,[2]; [3],4 (active)
Nc1nc2c(ncn2[C@@H]2O[C@H](COP(=O)(O)O)[C@@H](O)[C@H]2O)c(=O)[nH]1 [Guanosine 5`-Monophosphate],area under OmniLog respiration curve,[1]; [7],9210 ± 900
same,DuctApe activity index,[2]; [7],8.67 (active)
O=C(O)CCC(=O)O [Succinic acid],area under OmniLog respiration curve,[1]; [8],9020 ± 680
same,DuctApe activity index,[2]; [8],8.67 (active)
N[C@@H](CS)C(=O)O [L-Cysteine],area under OmniLog respiration curve,[1]; [4],9700 ± 1400
same,area under OmniLog respiration curve,[1]; [6],7230 ± 260
same,DuctApe activity index,[2]; [4],8.67 (active)
same,DuctApe activity index,[2]; [6],7.33 (active)
N[C@@H](C(=O)O)[C@@H](O)[C@H](O)[C@H](O)CO [D-Glucosaminic acid],area under OmniLog respiration curve,[1]; [8],1010 ± 670
same,DuctApe activity index,[2]; [8],2 (inactive)
N[C@@H](CS)C(=O)NCC(=O)O,area under OmniLog respiration curve,[1]; [6],6960 ± 77
same,DuctApe activity index,[2]; [6],7 (active)
OC[C@H]1O[C@@](CO)(O[C@H]2O[C@H](CO)[C@@H](O)[C@H](O)[C@H]2O)[C@@H](O)[C@@H]1O [Sucrose],area under OmniLog respiration curve,[1]; [3],634 ± 420
same,DuctApe activity index,[2]; [3],1.67 (inactive)
OC[C@@H](O)[C@H](O)[C@H](O)[C@@H](O)CO [Dulcitol],area under OmniLog respiration curve,[1]; [3],3230 ± 100
same,DuctApe activity index,[2]; [3],6 (active)
NCC(=O)N[C@@H](CCC(N)=O)C(=O)O,area under OmniLog respiration curve,[1]; [4],8900 ± 1400
same,DuctApe activity index,[2]; [4],8.67 (active)
OC[C@H]1O[C@@H](O[C@@H]2[C@@H](CO)OC(O)(CO)[C@H]2O)[C@H](O)[C@@H](O)[C@H]1O (mixture of isomers) [Lactulose],area under OmniLog respiration curve,[1]; [3],8170 ± 840
same,DuctApe activity index,[2]; [3],8 (active)
Cc1c[nH]c(=O)[nH]c1=O [Thymine],area under OmniLog respiration curve,[1]; [4],67 ± 110
same,DuctApe activity index,[2]; [4],0 (inactive)
"CSCCC(NC(C)=O)C(=O)O (racemic) [N-Acetyl-D,L-Methionine]",area under OmniLog respiration curve,[1]; [6],5080 ± 220
same,DuctApe activity index,[2]; [6],7 (active)
O=C(O)[C@H](O)[C@@H](O)[C@H](O)[C@H](O)COP(=O)(O)O [6-Phospho-Gluconic acid],area under OmniLog respiration curve,[1]; [7],9360 ± 510
same,DuctApe activity index,[2]; [7],9 (active)
NC(=O)NCCC[C@H](N)C(=O)O [L-Citrulline],area under OmniLog respiration curve,[1]; [4],1240 ± 540
same,DuctApe activity index,[2]; [4],2.33 (inactive)
O=S(=O)(O)CCO [2-Hydroxyethane Sulfonic acid],area under OmniLog respiration curve,[1]; [6],7790 ± 450
same,DuctApe activity index,[2]; [6],8 (active)
